# According to PubChem BioAssay AID1347131 (National Center for Advancing Translational Sciences (NCATS), 2019):
# Hit rate of the full screen: of about 410,000 compounds, about 2,000 (0.49%) were called active. Not shown: some 8% with an inconclusive outcome. The sample as a whole holds a higher share of actives than the screen did. Unmarked numbers belong to inactive results. The call rests on the fitted dose curve; tested in HEK293 reporter line.
# Test: qHTS Assay for Foot and Mouth Disease Virus Antivirals: Primary Screen against the MLPCN compound library; further: nearly all actives have a fitted effect of over 55% in size
# Details: FMDV antiviral cell-based qHTS; series mostly up to 57.9 µM; activity, negative = inhibition: at the top concentration
# Potency means the concentration at half of the fitted maximal effect.
Compound,"activity, negative = inhibition [%]",Potency
COc1ccccc1-c1nc(-c2ccccc2)nc(N2CCN(C)CC2)c1C#N,-30.4,
COc1ccccc1NS(=O)(=O)c1cccc(C(=O)N/N=C/c2ccc(N3CCOCC3)cc2)c1,-31.5,
Cc1nn2cc(-c3ccc(OC(C)C)cc3)nc2s1,,14.1 µM (active)
COc1ccc(N2CCOCC2)c(NC(=O)c2cc3ccccc3o2)c1,-30.1,
Cc1ccc2nc(-c3ccc(NC(=O)CCS(=O)(=O)c4ccccc4)cc3)sc2c1,,10 µM (active)
CC(=O)c1sc(NC(=O)C2CC(=O)N(Cc3ccccc3)C2)nc1-c1ccccc1 (stereo unspecified),-35.6,
COc1ccc2oc(C(=O)Nc3nc4ccc(S(C)(=O)=O)cc4s3)c(C)c2c1,-31.4,
CC(C)C[C@H]1CN=C(N(C)C)N1CCCCc1ccccc1,-30.1,
NC(=O)c1ccsc1NC(=O)CCS(=O)(=O)c1ccc(F)cc1,-36.9,
Cc1ccccc1CS(=O)(=O)c1cn(CC(=O)N2CCC(C)CC2)c2ccccc12,-30.3,
Cc1ccc(N(Cc2cc(=O)[nH]c3ccccc23)C(=O)CCl)cc1,,20 µM (active)
Cc1ccccc1C(c1c(C)n(C)n(-c2ccccc2)c1=O)c1c(C)n(C)n(-c2ccccc2)c1=O,-19,
Cc1nn2cnnc2c(C)c1Cc1ccc(Cl)cc1,-30.8,
O=C(OC(C(=O)Nc1ccc(Cl)cc1C(F)(F)F)c1ccccc1)c1c(Cl)cccc1Cl (stereo unspecified),-33.4,
CCOc1ccc(NC(=O)N(Cc2ccc(CC)cc2)Cc2cn[nH]c2-c2ccc(OC)cc2)cc1,-31.5,
Cc1nc(SCC(=O)NCCc2ccccc2)nc(C)c1C,-17.8,
NC(=O)c1ccc(N2CCN(c3ccc(O)cc3)CC2)c([N+](=O)[O-])c1,-35.5,
O=S(=O)(N/N=C\c1cccc(F)c1)c1ccccc1,113,
Cc1noc(C)c1CSc1nnc(-c2cc(Cl)ccc2Cl)n1N,-31.2,
Cc1[nH]c2ccccc2c1C(=O)CN1C(=O)C(=O)N(CCC2=CCCCC2)C1=O,-31.7,
CCN1C(=O)[C@H]2[C@@H](c3ccc(-c4ccc(Cl)c(Cl)c4)c(OC)c3)N[C@@](C)(C(=O)OC)[C@H]2C1=O,-42.9,
Cc1occc1C(=O)NC1CCCN(Cc2ccc(Cl)cc2)C1 (stereo unspecified),-36.9,
c1csc(Cn2nnnc2CN2CCN(c3nc4ccccc4s3)CC2)c1,,17.8 µM (active)
Cc1cc(-c2nc3ccccc3s2)ccc1N,,7.94 µM (active)
COc1cccc(-c2sc3ccc(OC)cc3c2-c2ccc(OCCN3CCCC3)cc2)c1,-31.7,
COc1ccc(CN(C(=O)c2oc3cc(C)ccc3c2C)C2CCS(=O)(=O)C2)cc1OC (stereo unspecified),-30.8,

Compound,"activity, negative = inhibition [%]",Potency
C/C(N)=C(/C#N)C(=O)CSc1nc2ccc(C)cc2[nH]1,,22.4 µM (active)
CC1C/C(=N/Nc2ccc([N+](=O)[O-])cc2[N+](=O)[O-])CC(C)(C)C1 (stereo unspecified),-33,
C=CCc1ccccc1OCC(O)CN1CCN(c2ccccc2OC)CC1 (stereo unspecified),-34.9,
Cc1ccc2nc(/C(C#N)=C/c3ccc(-c4cccc(Cl)c4)o3)[nH]c2c1,-32.1,
CCC(=O)N(Cc1ccc2c(c1)OCO2)Cc1cc2cc(OC)ccc2[nH]c1=O,-31.5,
COc1cccc(/C=N/NC(=O)c2nc(-c3ccccc3)cc(-c3ccccc3)n2)c1,-37.4,
Cc1ccc(C(=O)O/N=C(\N)Cc2ccc([N+](=O)[O-])cc2)c(Cl)c1,-38.9,
CCN(CC)CCN(C(=O)c1ccc2c(c1)CCCC2)c1nc2ccc(C)cc2s1,-7.69,
NC(=O)[C@@H]1CC2(CC(c3cccc(NC(=O)CC(c4ccccc4)c4ccccc4)c3)=NO2)CN1C(=O)COc1ccc(Cl)cc1 (stereo partly specified),-32.3,
Cc1ccc(-c2cc(-c3ccccc3)no2)c(O)c1,,5.01 µM (active)
Clc1ccc(OCc2nc(-c3ccccn3)no2)c(Br)c1,,20 µM (active)
O=c1c2ccccc2sc2ccc(C#CC3(O)CCCCC3)cc12,-68.8,
COc1cc(/C=C(/C#N)c2nc3ccccc3[nH]2)ccc1OCC(=O)Nc1ccccc1C,-31.8,
O=C(O)c1ccccc1-c1nc2ccccc2n1-c1ccccc1,-31.7,
CC(C)(C)c1ccc(C(=O)O/N=C(\N)c2ccccn2)cc1,-86.1,
COC(OC)C12c3ccccc3C(c3ccccc31)C1C(=O)N(c3cccnc3)C(=O)C12 (stereo unspecified),-32.8,
C[C@H](NC(=O)c1ccc(C(C)(C)C)cc1)C(=O)N1CCN(C/C=C/c2ccccc2)CC1,-40.1,
CN(C)c1ccc(N=Nc2ccc3ncccc3c2)cc1,,20 µM (active)
COc1ccc(-c2nsc3c(N4CCCCC4)ncnc23)cc1,-36.3,
COc1ccccc1C(=O)Nc1ccc(-c2cc(C(F)(F)F)nn2-c2ccccc2)cc1,-36.9,
O=C1c2cccnc2Oc2ccc(Cl)cc2N1Cc1ccc(F)cc1,-37.2,
COc1ccc(-c2cc(C(=O)N3CCCCC3)no2)cc1OC,101,
COc1cc(/C=C2/CCc3ccccc3C2=O)cc(OC)c1OC,-30.1,
Cc1ccc(N/C=C/C(=O)c2ccccc2)cc1C,,7.94 µM (active)
Cc1ccc(-n2ncc3c(NC4CCCC4)ncnc32)cc1,,12.6 µM (active)
CC(=O)c1ccc(-c2cc([C@H]3[C@H]4C=CC[C@@H](C)[C@@H]4C(=O)N3Cc3ccccc3)ccc2F)cc1,-38.5,

Compound,"activity, negative = inhibition [%]",Potency
Cc1cc(C)n2nc(SCc3ccc(F)cc3Cl)nc2n1,-20.5,
Cc1ccc(-c2ccnc3nc(Sc4ncc(C(F)(F)F)cc4Cl)nn23)cc1,-40.4,
Cc1cc2nc(-c3nnnn3Cc3ccccc3)c(=O)[nH]c2cc1C,-30.4,
O=C(c1ccc(F)cc1)N1CCC(c2nc(-c3ccc(S(=O)(=O)N4CCCC4)cc3)no2)CC1,-35.1,
Cc1ccc(S(=O)(=O)C2(S(=O)(=O)c3ccc(C)cc3)CC2)cc1,-43.8,
O=C(CN1CCN(S(=O)(=O)c2cc(C(F)(F)F)ccc2Cl)CC1)N1CCc2ccccc2C1,-35.1,
Cc1cc(OCCCCN2C(=O)NC(C)(C)C2=O)cc(C)c1Cl,-34.5,
COc1ccc2nc(NC(=O)c3ccco3)sc2c1,,15.8 µM (active)
Cc1cc2oc(C(=O)NC3CCS(=O)(=O)C3)cc(=O)c2cc1C (stereo unspecified),-51.9,
CCC1(c2ccc(F)cc2)NC(=O)N(CC(=O)Nc2cc(S(=O)(=O)N(C)C)ccc2Cl)C1=O (stereo unspecified),-31.6,
O=C(c1ccco1)N1N=C(c2cccs2)CC1c1ccccc1O (stereo unspecified),-38.8,
FC(F)(F)c1ccccc1N1CC1c1ccncc1 (stereo unspecified),-32,
Cc1cccc(-n2nnnc2SCC(=O)NCC2CCCO2)c1 (stereo unspecified),-30.1,
Cc1cccnc1Nc1nc(-c2ccccn2)cs1,,11.2 µM (active)
Cc1ccc(C)c(Nc2cc(C)nc3ccccc23)c1,-30.6,
Cc1ccccc1-n1c(SCc2c(C)noc2C)nnc1-c1c[nH]c2ccccc12,-30.2,
COC(=O)c1ccc(-c2nc3ccccc3[nH]2)cc1,,15.8 µM (active)
COc1ccc(S(=O)(=O)N2CCCN(CCC(=O)Nc3cccc(C(F)(F)F)c3)CC2)cc1,-27.1,
CSCCC(c1nnnn1C1CCCCC1)N1CCC(n2c(=O)[nH]c3ccccc32)CC1 (stereo unspecified),-34.1,
COc1cc2[nH]c(=S)nc(NC3CCCCCC3)c2cc1OC,-38.7,
COc1cccc2[nH]c3c(N4CCc5ccccc5C4)ncnc3c12,-33.4,
CC(=O)C1=C(c2ccc(F)cc2)N(C(C)=O)n2c(nnc2C2CCCCC2)S1,-32.7,
O=C(Nc1ccc(Cl)cc1)Nc1ccccc1C(=O)O,,10 µM (active)
COc1ccc(CNC(=O)C[C@H]2C[C@H](C(=O)N(C(C)C)C(C)C)[C@@]3(C)c4[nH]c5ccc(Cl)cc5c4CCN3C2=O)cc1OC,-38.9,
CC(C)C1NC(=S)N(C2CCCCC2)C1=O (stereo unspecified),-26.9,
COc1ccc(C(=O)c2cn(Cc3ccccc3)c3ccccc3c2=O)cc1OC,-30.9,

Compound,"activity, negative = inhibition [%]",Potency
CC1(C)Cc2ccccc2-c2nnc(-c3ccc4ccccc4n3)n21,-33.4,
COc1ccc2c(CC(=O)Nc3ccccc3N3CCOCC3)coc2c1,-30.6,
O=C(CCCc1nc2ccccc2s1)N1CCN(S(=O)(=O)c2cccs2)CC1,,25.1 µM (active)
CCOc1ccccc1CNC(=O)CSc1n[nH]c(-c2ccccc2)n1,-36.7,
O=C(Nc1ccc2ccccc2c1)c1ccccc1O,,14.1 µM (active)
COc1ccc(C(=O)Nc2ccc(N3CCN(C(=O)c4ccccc4C)CC3)cc2)cc1,-19.6,
Cc1ccc(C)c(N2CCN(C(=O)CCS(=O)(=O)c3ccc4c(c3)NC(=O)CO4)CC2)c1,,12.6 µM (active)
CN1CCN(S(=O)(=O)c2cccc(C(=O)Nc3ccc(Br)cc3Br)c2)CC1,-42.5,
COc1cc(OC)cc(C(=O)N[C@H](C(=O)Nc2nc3ccccc3[nH]2)C(C)C)c1,-32.3,
Cc1ccc(-c2noc(CCC(=O)NCCN3CCc4ccccc4C3)n2)cc1,-32.9,
COc1ccc(-c2csc(N3C(=O)CNC3=S)n2)cc1,,10 µM (active)
O=c1[nH]c(SCc2ccccc2Cl)nc2c1cnn2-c1ccccc1,-30.8,
C/C(=N\NC(=O)c1cc(-c2cccs2)nc2ccccc12)c1ccccn1,-31.1,
Cc1ccc(NC(=O)CN2C(=O)NC3(CCCCC3C)C2=O)cc1S(=O)(=O)N1CCCCC1 (stereo unspecified),-32.2,
COc1cccc(/C=N/Nc2ncnc(N)c2[N+](=O)[O-])c1OC,,7.94 µM (active)
O=C(Nc1ccc2nc3n(c(=O)c2c1)CCCCC3)c1cccc(C(F)(F)F)c1,-36.3,
CC1CCc2sc(C(=O)N3CCN(c4ncccn4)CC3)cc2C1 (stereo unspecified),-18.6,
Brc1ccccc1CN1CCN(Cc2c[nH]c3ccccc23)CC1,-41.3,
COc1cc(/C=C2/C(=O)ON=C2c2ccccc2)ccc1O,-45.4,
CCc1nc(SCc2cccnc2)c2c(=O)n(C)c(=O)n(C)c2n1,-35.2,
CCC(C)c1ccccc1OCCCCN1CCCC1 (stereo unspecified),-31.5,
Cc1nc2c(-c3ccc(F)cc3)c(C)nn2c(C)c1CCC(=O)Nc1ccccc1,-40.1,
CCc1cc(=O)[nH]c(SCc2nc(-c3ccc(C(F)(F)F)cc3)no2)n1,-32.9,
